Test [1] relates to Plasmodium falciparum Sir2 (PF13_0152, Sir2A). Kind of test: pfSir2 binders on small-molecule microarrays, primary screen, biochemical, small-molecule microarray, 635 nm fluorescence (AID 1098).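 Also: score merges spot fluorescence intensity with its signal-to-noise ratio.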 Conditions: small-molecule microarray binding, fluorescence 635 nm; higher = more signal.
Test [2] in a line: small-molecule microarray binders of probe aDKK1, primary screen, biochemical, biotinylated probe, 635/667 nm fluorescence (AID 1099).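 Also: score merges 667nm spot fluorescence with signal to noise across triplicate slides.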 To be noted: higher = more signal.
Test [3] is described as follows: small-molecule microarray binders of probe aCHRDL2, primary screen, biochemical, biotinylated probe, 635/667 nm fluorescence (AID 1100). To be noted: higher = more signal.
Test [4] in a line: splicing luciferase reporter signal modulators, primary screen, spliceosome inhibition project, cell-based, HEK293, splice +/- reporter (AID 1101).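 Also: HEK293 cells carrying a splicing-competent luciferase reporter gene; test concentration not given here.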 Conditions: luminescence, 24 h, higher = more signal, called active from +8 up or from −8 down. (In general: Reporter assays use an easily measured gene product as a stand-in for the process of interest.)
Test [5] addresses Fibroblast growth factor 10 (Homo sapiens) (UniProt O15520). Put plainly: FGF10 binders on small-molecule microarrays, primary screen, biochemical, small-molecule microarray, 635 nm fluorescence (AID 1102). Conditions: FGF10 binding, fluorescence 635 nm, higher = more signal.
Test [6] deals with glycogen synthase kinase-3 (GSK3A per assay name; protocol says GSK3B). Kind of test: GSK3 binders on small-molecule microarrays, primary screen, biochemical, small-molecule microarray, 635 nm fluorescence, GSK3A (AID 1103). Also: the record names both GSK3A and GSK3B. To be noted: small-molecule microarray binding, fluorescence 635 nm; higher = more signal.
For test [7], the target named is Epidermal growth factor receptor (Homo sapiens) (UniProt P00533). Kind of test: EGFR binders on small-molecule microarrays, primary screen, biochemical, small-molecule microarray, 635 nm fluorescence (AID 1104).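 Also: score merges 667 nm emission intensity with spot signal to noise over triplicate slides.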 To be noted: EGFR binding, higher = more signal.
In test [8] the target is Follistatin-related protein 3 (Homo sapiens) (UniProt O95633). Put plainly: FSTL3 binders on small-molecule microarrays, primary screen, biochemical, small-molecule microarray, 635 nm fluorescence (AID 1105).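 Also: score merges emission near 667 nm and signal to noise per printed spot across three slides.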 To be noted: FSTL3 binding, higher = more signal.
For test [9], the target named is Dickkopf-related protein 1 (Homo sapiens) (UniProt O94907). Kind of test: DKK1 binders on small-molecule microarrays, primary screen, biochemical, small-molecule microarray, 635 nm fluorescence scan (AID 1106).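 Also: score merges emission near 667 nm with signal to noise over three replicate slides.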 Conditions: DKK1 binding, higher = more signal.
The test system of test [10] is Inhibin beta A chain (activin A). Kind of test: INHBA (activin A) binders on microarrays, primary screen, biochemical, small-molecule microarray, 635 nm fluorescence scan (AID 1107).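 Also: mouse activin A protein probed at 4.33 µg/mL on printed slides; score merges bound-protein fluorescence near 667 nm with spot signal-to-noise.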 Conditions: small-molecule microarray binding, higher = more signal.
Test [11] concerns Human papillomavirus type 1a protein E7 (residues 44-93). Kind of test: HPV1a E7 fragment binders on microarrays, primary screen, biochemical, small-molecule microarray, residues 44-93, 635 nm fluorescence (AID 1108).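 Also: E7 fragment applied at 1 µg/mL in TBST for 1 h at 4 C; score combines spot fluorescence with its signal to noise ratio.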 To be noted: small-molecule microarray binding, fluorescence 635 nm; higher = more signal.
The nature of test [12]: modulators of HCV replicon luciferase signal, primary screen, HCV replication inhibitor project, Huh7 cells, luciferase reporter (AID 1109).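 Also: huh7 hepatoma cells harbouring a luciferase neomycin HCV replicon reporter; luciferase luminescence as measure of HCV replicon replication; test concentration not given here.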 To be noted: 48 h, higher = more signal. Background: A replicon is a self-replicating genome or part of one, used to study replication in cells.
Test [13] addresses Left-right determination factor 2 (Homo sapiens) (UniProt O00292). Put plainly: LEFTY2 binders on small-molecule microarrays, primary screen, biochemical, small-molecule microarray, 635 nm fluorescence scan (AID 1110). Conditions: LEFTY2 binding, higher = more signal.
Test [14] concerns the target Calmodulin-1 (Homo sapiens) (UniProt P0DP23). Put plainly: CALM1 binders on microarrays, EGTA buffer, profiling panel, biochemical, small-molecule microarray, Cy5-labelled CALM1 (AID 1111).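 Also: labelled calmodulin applied in Tris saline Tween buffer holding calcium plus EGTA and DTT.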 Conditions: Cy5-CALM1 binding fluorescence, higher = more signal.
Test [15] shares this target. Put plainly: calcium-bound CALM1 binders on microarrays, profiling panel, artefact control for SMM control-protein annotation, biochemical, small-molecule microarray, Cy5-labelled CALM1, plus calcium (AID 1112).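 Also: score merges spot fluorescence with signal to noise from triplicate slides.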 To be noted: Cy5-CALM1 binding fluorescence, higher = more signal.
Test [16] is described as follows: small-molecule microarray binders of probe aWnt5a, primary screen, biochemical, biotinylated probe, 635/667 nm fluorescence (AID 1113).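 Also: score merges 667 nm fluorescence intensity with signal-to-noise per printed feature.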 To be noted: higher = more signal.
Test [17] can be described thus: small-molecule microarray binders of probe aShh, primary screen, biochemical, biotinylated probe, 635/667 nm fluorescence (AID 1114).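 Also: probe is biotin-labelled aShh protein from a stem cell growth factor screen; measures binding of labelled protein to compounds printed on the slide; score merges feature fluorescence at 667 nm with signal-to-noise.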 To be noted: higher = more signal.
Test [18] is described as follows: small-molecule microarray binders of probe aNog, primary screen, biochemical, biotinylated probe, 635/667 nm fluorescence (AID 1115).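 Also: probe is biotinylated aNog protein used at 0.15 µg/mL for 1 h at 4 C; z-score combines 667 nm fluorescence of each spot with its signal to noise.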 To be noted: higher = more signal.
Test [19] addresses Torsin-1A-interacting protein 1 (Homo sapiens) (UniProt Q5JTV8). Put plainly: LAP1 binders from COS7 cell lysate, primary screen, small-molecule microarray, 635/667 nm fluorescence (AID 1116). Conditions: COS7-hLAP1 lysate binding, 635 nm fluorescence, higher = more signal.
Test [20] deals with Alpha-bungarotoxin (Bungarus multicinctus) (UniProt P60615). Put plainly: alpha-bungarotoxin binders on microarray, profiling panel, artefact control for SMM control protein annotation, biochemical, small-molecule microarray, Alexa647 label, 635/667 nm fluorescence (AID 1117). To be noted: alpha-BTX-A647 binding fluorescence, higher = more signal.

Activity calls are given as the source filed them.

Sequence of Dickkopf-related protein 1 (Homo sapiens) (O94907 whole entry, looked up): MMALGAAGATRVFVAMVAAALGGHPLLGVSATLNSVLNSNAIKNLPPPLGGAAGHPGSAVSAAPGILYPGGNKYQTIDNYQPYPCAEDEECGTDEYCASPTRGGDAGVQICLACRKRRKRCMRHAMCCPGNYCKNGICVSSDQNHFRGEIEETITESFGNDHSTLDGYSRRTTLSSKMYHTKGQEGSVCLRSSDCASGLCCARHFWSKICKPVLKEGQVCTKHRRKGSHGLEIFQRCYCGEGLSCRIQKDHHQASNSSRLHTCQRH
Sequence of Torsin-1A-interacting protein 1 (Homo sapiens) (Q5JTV8 whole entry, looked up): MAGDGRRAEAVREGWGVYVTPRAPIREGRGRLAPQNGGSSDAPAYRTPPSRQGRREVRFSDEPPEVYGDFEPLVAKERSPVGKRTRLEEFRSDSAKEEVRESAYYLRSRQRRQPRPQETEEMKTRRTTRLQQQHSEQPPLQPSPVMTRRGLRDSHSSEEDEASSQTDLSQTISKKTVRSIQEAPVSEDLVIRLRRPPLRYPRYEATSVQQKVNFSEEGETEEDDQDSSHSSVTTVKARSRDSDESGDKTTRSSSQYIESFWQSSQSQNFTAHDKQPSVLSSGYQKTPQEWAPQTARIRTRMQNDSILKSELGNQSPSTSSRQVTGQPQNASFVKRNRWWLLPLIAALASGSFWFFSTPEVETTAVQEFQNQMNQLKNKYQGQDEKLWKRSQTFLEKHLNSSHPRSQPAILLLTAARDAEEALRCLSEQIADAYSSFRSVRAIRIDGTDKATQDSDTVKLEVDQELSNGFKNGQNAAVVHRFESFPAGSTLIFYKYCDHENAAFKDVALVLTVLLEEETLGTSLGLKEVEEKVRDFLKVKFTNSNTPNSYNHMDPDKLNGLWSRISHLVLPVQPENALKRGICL
Sequence of Alpha-bungarotoxin (Bungarus multicinctus) (P60615 whole entry, looked up): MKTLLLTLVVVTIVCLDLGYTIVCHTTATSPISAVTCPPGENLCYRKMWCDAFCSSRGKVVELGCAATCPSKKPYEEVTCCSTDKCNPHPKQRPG
Sequence of Follistatin-related protein 3 (Homo sapiens) (O95633 whole entry, looked up): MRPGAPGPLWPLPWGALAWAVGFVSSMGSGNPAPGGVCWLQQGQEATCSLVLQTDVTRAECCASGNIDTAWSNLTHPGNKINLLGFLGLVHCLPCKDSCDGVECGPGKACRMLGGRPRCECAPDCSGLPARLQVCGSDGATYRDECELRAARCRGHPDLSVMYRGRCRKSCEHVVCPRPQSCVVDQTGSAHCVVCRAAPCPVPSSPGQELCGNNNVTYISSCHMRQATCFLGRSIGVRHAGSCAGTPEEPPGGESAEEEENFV
Sequence of Fibroblast growth factor 10 (Homo sapiens) (O15520 whole entry, looked up): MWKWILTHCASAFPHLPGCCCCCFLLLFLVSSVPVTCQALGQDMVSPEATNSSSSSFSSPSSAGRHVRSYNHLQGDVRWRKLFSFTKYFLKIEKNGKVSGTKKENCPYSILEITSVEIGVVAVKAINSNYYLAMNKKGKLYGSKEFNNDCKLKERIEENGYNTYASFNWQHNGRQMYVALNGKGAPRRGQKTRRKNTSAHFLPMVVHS
Sequence of Left-right determination factor 2 (Homo sapiens) (O00292 whole entry, looked up): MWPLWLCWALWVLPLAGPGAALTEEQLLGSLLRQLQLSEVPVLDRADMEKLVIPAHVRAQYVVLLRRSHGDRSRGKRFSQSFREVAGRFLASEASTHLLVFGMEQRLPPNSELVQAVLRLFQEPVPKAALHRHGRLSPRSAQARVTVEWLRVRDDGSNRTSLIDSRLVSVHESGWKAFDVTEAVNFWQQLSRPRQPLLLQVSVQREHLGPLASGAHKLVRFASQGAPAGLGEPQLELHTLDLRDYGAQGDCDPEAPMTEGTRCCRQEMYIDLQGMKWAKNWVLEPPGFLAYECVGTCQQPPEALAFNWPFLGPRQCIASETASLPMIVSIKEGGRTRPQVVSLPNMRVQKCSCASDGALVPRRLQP
Sequence of Epidermal growth factor receptor (Homo sapiens) (P00533 whole entry, looked up): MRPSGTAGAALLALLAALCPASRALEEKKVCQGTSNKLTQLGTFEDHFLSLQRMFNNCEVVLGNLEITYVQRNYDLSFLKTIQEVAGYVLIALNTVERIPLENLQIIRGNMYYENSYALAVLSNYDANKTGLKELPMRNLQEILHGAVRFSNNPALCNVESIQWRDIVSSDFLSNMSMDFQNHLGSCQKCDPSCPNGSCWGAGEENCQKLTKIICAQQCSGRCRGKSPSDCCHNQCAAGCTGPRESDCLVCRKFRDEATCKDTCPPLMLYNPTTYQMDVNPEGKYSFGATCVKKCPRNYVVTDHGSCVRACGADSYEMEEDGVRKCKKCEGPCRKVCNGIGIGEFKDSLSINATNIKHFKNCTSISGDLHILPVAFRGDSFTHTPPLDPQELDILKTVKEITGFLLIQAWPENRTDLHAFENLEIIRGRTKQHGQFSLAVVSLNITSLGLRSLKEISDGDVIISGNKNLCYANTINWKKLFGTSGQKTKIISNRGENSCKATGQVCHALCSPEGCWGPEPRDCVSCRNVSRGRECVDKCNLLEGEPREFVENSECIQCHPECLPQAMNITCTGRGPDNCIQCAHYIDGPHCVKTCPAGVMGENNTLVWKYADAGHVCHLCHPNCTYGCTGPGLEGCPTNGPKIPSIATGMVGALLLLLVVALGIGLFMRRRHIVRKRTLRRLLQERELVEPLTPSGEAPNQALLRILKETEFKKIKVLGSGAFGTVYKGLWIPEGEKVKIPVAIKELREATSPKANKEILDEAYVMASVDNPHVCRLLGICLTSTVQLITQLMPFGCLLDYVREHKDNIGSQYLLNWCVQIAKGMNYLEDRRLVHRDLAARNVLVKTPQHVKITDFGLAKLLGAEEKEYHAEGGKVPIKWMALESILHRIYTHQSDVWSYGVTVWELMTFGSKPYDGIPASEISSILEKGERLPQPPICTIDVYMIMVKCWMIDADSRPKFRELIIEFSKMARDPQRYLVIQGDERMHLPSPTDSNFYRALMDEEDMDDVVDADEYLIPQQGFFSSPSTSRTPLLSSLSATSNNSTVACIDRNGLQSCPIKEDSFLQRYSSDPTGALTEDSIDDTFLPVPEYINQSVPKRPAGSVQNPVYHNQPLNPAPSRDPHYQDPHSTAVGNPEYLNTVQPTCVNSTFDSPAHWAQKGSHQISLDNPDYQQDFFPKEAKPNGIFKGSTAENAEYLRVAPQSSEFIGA

On to `C=CCC1(CC=C)C[C@H]2CO[C@H](c3ccc(OC)cc3)N2C1=O`, for which the composite z-score in [1] was 0.695; in test [2] it was -0.17; in test [3], 0.317; in [5] it was -0.193; in test [6], -0.217; in test [7], 0.291. Further, the composite z-score was 0.576 in [8]; 0.917 in test [9]; 1.55 in test [10]; -0.107 in test [11]; 0.447 in test [13]; -1.56 in [14]. The composite z-score was -2.31 in test [15]; -0.124 in [16]; -0.271 in test [17]; -0.0887 in test [18]; 0.656 in test [19]; 0.278 in test [20]. For the same molecule, the z-score in [4] was -0.512 (inactive); in [12] it was 0.805.

`C=CCC(OC(C)=O)[C@@H]1[C@@H](N(Cc2cccc3ccccc23)C(=O)c2cccc3ccccc23)c2cc(OCCCO)ccc2N1C(=O)Cc1ccc(OC)cc1` (stereo not given in full): the composite z-score in test [1] was determined as 0.387; in test [2], 0.15; in [3], 0.213; in test [5] it was 0.481; in test [6], 0.311; in test [7] it was 0.129. Also, the composite z-score in [8] was 0.478; in test [9], 0.388; in test [10], 1.18; in test [11], -0.37; in test [13], 0.384; in [14] it was 0.293. Besides, the composite z-score is 0.394 in test [15]; -0.0107 in test [16]; 0.0284 in test [17]; 0.466 in test [18]; 0.703 in [19]; 0.549 in [20]. Further, the z-score is -2.53 (inactive) in test [4] and -0.348 in test [12].

As to `COC(=O)c1c(CC[C@@H](CO)NC(=O)Nc2ccc(OC)cc2)oc(C(=O)Cc2ccccc2)c1C(=O)OC`, the composite z-score is 1.36 in test [1]; 0.0707 in [2]; -0.0477 in [3]; 0.394 in test [5]; 0.618 in test [6]; 0.0445 in test [7]. Besides, the composite z-score in [8] is 0.325; in test [9], 0.353; in test [10], 0.306; in test [11], 0.316; in test [13] it was 0.239; in test [14], -0.315. For the same molecule, the composite z-score was -0.464 in test [15]; -0.0445 in [16]; -0.138 in test [17]; 0.068 in test [18]; 0.333 in test [19]; 0.655 in test [20]. Moreover, the z-score in test [4] was -0.487 (inactive); in test [12], 0.685.

With `[N-]=[N+]=NCc1ccccc1C[C@@]1(C(=O)O)N=C(c2ccc(OCCCO)cc2)O[C@@H]1c1ccccc1`, the composite z-score in [1] is 1.31; in test [2], 0.884; in test [3], 1.24; in test [5] it was -0.0995; in [6] it was -0.374; in test [7], -0.906. The composite z-score in test [8] is -0.879; in test [9], -1.09; in test [10], 0.738; in test [11], 0.566; in test [13] it was -0.404; in [14] it was 2.13. The composite z-score in test [15] is 1.36; in test [16], -0.0799; in test [17], 0.0469; in test [18], 0.767; in test [19] it was 1.75; in test [20], 1.09. Besides, the z-score in [4] was -0.618 (inactive); in test [12] it was -0.616.

As for `C=C(CCCC)/C(=C/C[C@@H](OC(=O)c1ccncc1)c1ccc(OCCO)cc1)c1cnc2ccccc2c1`, the composite z-score in test [1] was found to be 0.711; in test [2] it was 0.358; in test [3], 0.686; in test [5], 1.24; in test [6], 0.633; in [7] it was 1.15. The composite z-score in test [8] is 1.53; in test [9], 1.68; in [10], 1.8; in test [11] it was 0.602; in test [13], 0.737; in [14], 0.0142. Also, the composite z-score was -0.184 in test [15]; -0.096 in [16]; 0.164 in test [17]; 0.168 in test [18]; -0.0621 in [19]; 3.3 in test [20]. For the same molecule, the z-score in test [4] was -1.18 (inactive); in test [12], -1.3.
